Sampled rows, rich in hits. Any-hit rate of the full collection: about 2.2%.
hiPSC survival – hiPSC single-cell survival enhancement; ATPlite luminescence; 100% = ROCK inhibitor wells, 0% = DMSO; survival enhancement, % at 20 µM; hit rate 0.044% among 360,000; in the data active means survival enhancement above about 18%;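 further: cells exposed to compounds for 16 hours before the ATP read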
MIN6 prolif – induces beta-cell replication in MIN6 cells; hit rate 0.29% among 330,000; MIN6 cells proliferation, ATPlite luminescence, 48 h; cells starved in 0.2% serum; 100% = growth in 10% serum; proliferation, % at 10 µM;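 active means compounds whose signal lies at least 3.5 SD above the mean of all wells on their plate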;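 further: 0% = DMSO-treated cells in low-serum medium and 100% = 10% serum control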
ABCB6 inh MLPCN – human ABCB6 transporter inhibition; Q9NP58; K562-ABCB6 porphyrin accumulation, flow cytometry, 1 h; active compounds read low; fluorescence ratio to DMSO, % at 10 µM; hit rate 0.19% among 360,000;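 active means fluorescence ratio to DMSO below 75%, the collection mean minus 3 SD; inconclusive means too few cells collected in the well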;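 further: signal is porphyrin accumulated inside mitochondria; 100% equals median channel fluorescence of DMSO control wells; lower ratio means ABCB6 inhibition with less porphyrin fluorescence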
Target sequence (Q9NP58 whole entry, looked up): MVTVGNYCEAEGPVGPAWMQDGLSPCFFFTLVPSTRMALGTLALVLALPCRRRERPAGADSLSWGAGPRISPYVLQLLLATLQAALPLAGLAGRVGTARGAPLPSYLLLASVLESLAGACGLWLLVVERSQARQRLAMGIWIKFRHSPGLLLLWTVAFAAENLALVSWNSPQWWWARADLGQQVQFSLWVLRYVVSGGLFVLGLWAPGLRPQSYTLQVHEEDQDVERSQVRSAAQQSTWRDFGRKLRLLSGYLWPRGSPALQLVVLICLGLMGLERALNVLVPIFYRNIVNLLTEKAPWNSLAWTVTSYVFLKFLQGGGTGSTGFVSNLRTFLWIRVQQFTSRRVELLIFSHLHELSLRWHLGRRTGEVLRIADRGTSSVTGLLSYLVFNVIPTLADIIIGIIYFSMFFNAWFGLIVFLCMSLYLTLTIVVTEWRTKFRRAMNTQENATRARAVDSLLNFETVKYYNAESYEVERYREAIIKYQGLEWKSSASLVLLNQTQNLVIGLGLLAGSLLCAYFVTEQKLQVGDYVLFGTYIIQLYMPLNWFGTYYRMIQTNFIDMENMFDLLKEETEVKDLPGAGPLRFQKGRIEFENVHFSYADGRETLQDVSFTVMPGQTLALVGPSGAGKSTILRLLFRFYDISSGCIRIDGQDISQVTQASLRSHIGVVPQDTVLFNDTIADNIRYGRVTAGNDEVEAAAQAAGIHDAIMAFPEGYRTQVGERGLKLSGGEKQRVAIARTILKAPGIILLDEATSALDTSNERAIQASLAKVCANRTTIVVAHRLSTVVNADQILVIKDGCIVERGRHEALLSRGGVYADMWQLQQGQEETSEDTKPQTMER
Myeloid diff 2 – promotes myeloid progenitor differentiation. ER-HoxA9 myeloid progenitors, lysozyme-GFP differentiation, flow cytometry. calls only at 10 µM. hit rate 1% among 360,000. AID 624256;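 active means normalized GFP-positive differentiation at or above the plate's own cutoff, the solvent-only control mean plus 3 SD; inconclusive means no clear call, values can overlap the other calls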;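 further: cells exposed to compound for four days before flow analysis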
H9c2 protect – myocardial damage modulation in H9c2 cells; AID 588492; H9c2 cardiomyocytes, H2O2 injury protection, ATPLite, 2 h; hit rate 0.63% among 360,000; protection from H2O2 cell death, % at 20 µM;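 active means compounds giving at least 50% protection of heart cells from peroxide-induced death in the single-dose screen, raw or plate-pattern-corrected value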;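 further: 0% = DMSO wells with peroxide and 100% = DMSO wells without peroxide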
An asterisk follows results filed as active; i = inactive; ? = inconclusive; · = no result shown; + = active, no number.

SMILES	hiPSC survival	MIN6 prolif	ABCB6 inh MLPCN	Myeloid diff 2	H9c2 protect
CC(=O)N(/N=C1\Sc2ccccc2C1=O)c1ccc(C)cc1C	-5.2	-3.4	274.0	+	-32.9
CCN(CC)CCNc1ccc(CO)c2oc3ccccc3c(=O)c12	-2.2	·	95.0	+	8.5
NC(=O)C1CCN(c2nc(-c3cccnc3)cs2)CC1	-0.4	-2.1	105.0	i	0.5
CCn1nnnc1-c1ccc(OC)c(S(=O)(=O)Nc2ccc(OC)cc2)c1	3.0	-1.8	101.0	i	6.9
O=C(CNC(=O)c1ccncc1)Nc1ccc(F)c(F)c1	0.3	-0.9	100.0	?	4.6
CCS(=O)(=O)c1ncc(Cl)c(C(=O)Nc2ccccc2OC)n1	18.4	-4.4	69.0*	?	-18.5
O=c1[nH]c2cc([N+](=O)[O-])ccc2c2ccccc12	2.2	·	92.0	i	65.1*
COc1ccc(Cl)cc1NC(=O)c1noc2c1CCCC2	0.0	7.6*	96.0	i	-2.0
Cn1c(=NC(=O)COc2ccccc2)sc2cc(F)cc(F)c21	·	-3.3	·	·	·
C[C@@H](CO)NC(=O)c1[nH]cnc1C(=O)Nc1ccc(CNC(=O)OC(C)(C)C)cc1	5.2	·	105.0	i	10.0
CCCc1ccc(OCc2ccc(C(=O)N/N=C/c3cccnc3)o2)cc1	0.4	0.7	98.0	+	0.5
CCc1nonc1NC(=O)COc1cc(C)c(Cl)c(C)c1	-0.3	-3.4	99.0	i	-5.8
COc1cc(C(=S)N2CCN(c3ccccc3Cl)CC2)cc(O)c1O	-1.1	-7.2	101.0	i	84.8*
Cc1nc2ccccc2c(=O)n1/N=C/c1ccc2ccccc2c1O	-0.6	3.9	96.0	i	57.0*
Fc1ccc(C2CC(c3ccco3)n3ncnc3N2)cc1 (centres undefined)	-1.5	-4.3	98.0	i	7.2
COc1ccc(/C=c2\s/c(=C/C(=O)c3ccc(C)cc3)[nH]c2=O)c(OC)c1	5.3	0.0	128.0	+	4.7
COc1ccc2oc(-c3ccc(C)c(NC(=O)CSc4ccc(Cl)cc4)c3)nc2c1	0.6	-1.9	98.0	+	-3.7
Cc1ccc(CN2CCC(Oc3cccc(C(=O)NCc4cccnc4)c3)CC2)o1	0.6	-0.5	98.0	+	-1.2
CC(C)C(=O)N1CCN(c2ccc(NC(=O)COc3ccccc3[N+](=O)[O-])cc2)CC1	0.3	2.2	91.0	i	72.0*
O=c1[nH]c2cccc(Cl)c2c2ccccc12	2.2	·	102.0	i	50.7*
CC(=O)c1ccc(NS(=O)(=O)c2ccc3c(c2)CCC(=O)N3)cc1	1.3	-2.5	97.0	i	4.5
CC12CCC(=O)N1C(C(=O)N1CCN(c3ccccc3)CC1)CS2 (centres undefined)	0.7	-0.1	93.0	i	4.0
Cc1ccsc1C1CC(=O)Nc2ccccc2S1 (centres undefined)	-0.7	-2.1	103.0	+	2.0
CCOC(=O)C1=C(C)Nc2ccccc2N=C1NC(=O)c1oc2ccccc2c1COC	0.2	-0.4	94.0	i	85.6*
O=C1N[C@H](Cc2ccccc2)COC(=O)[C@@H](Cc2ccc(F)cc2)C/C=C\C[C@H]1CC(=O)N(CCO)Cc1ccccc1	-2.1	-5.5	92.0	i	57.5*
SMILES	hiPSC survival	MIN6 prolif	ABCB6 inh MLPCN	Myeloid diff 2	H9c2 protect
CCCCN1Cc2ccccc2Oc2cc(Br)ccc2S1(=O)=O	-2.8	·	97.0	+	-16.8
Cc1cccc(C(C(=O)NC2CCCC2)N(Cc2cccnc2)C(=O)c2csnn2)c1 (centres undefined)	0.3	0.7	98.0	i	-1.3
Oc1ccc(/C=N/NC(=S)NCC2CCCO2)cc1 (centres undefined)	-1.0	0.0	98.0	i	8.7
CS(=O)(=O)Nc1ccc(-c2ccc3nccn3c2)cc1	0.2	·	98.0	i	51.7*
CN1CCCC1CCNc1ccc2sc3ccccc3c(=O)c2c1 (centres undefined)	-4.8	-8.0	272.0	+	4.9
COc1cc2c(cc1OC)C(CSc1ccccc1C(=O)O)=NC(C)(C)C2	0.4	1.6	100.0	i	-2.2
C[C@H](OC(=O)c1[nH]cnc1C(=O)N1CCN(C(=O)OC(C)(C)C)CC1)c1ccccc1	-2.2	0.7	93.0	i	-2.9
Cc1cc(C(=O)NCCc2ccc(Cl)cc2)c2ccccc2n1	0.7	-1.6	99.0	i	3.8
O=c1[nH]c2cc([N+](=O)[O-])ccc2c2ccc([N+](=O)[O-])cc12	-0.8	·	112.0	?	-1.4
CC(C)(C)OC(=O)C[C@@H]1C/C=C\C[C@@H](CC(=O)N[C@@H](CO)Cc2ccccc2)C(=O)NC[C@@H](c2ccccc2)OC1=O	-1.8	0.6	92.0	i	64.7*
O=C(CN1C(=O)COc2ccc(S(=O)(=O)N3CCCC3)cc21)NC1CCCCCCC1	·	0.0	·	·	·
CCCCCNC(=O)C(c1ccc(OC)cc1)n1c(=O)c(-c2ccco2)nc2ccccc21 (centres undefined)	·	·	·	i	·
Cc1ccc(N2CC(NS(=O)(=O)c3cc(F)ccc3F)CC2=O)cc1C (centres undefined)	1.1	-1.0	105.0	i	2.4
O=C(Cn1nc(Br)nc1Br)c1ccccc1	-0.7	-2.3	98.0	i	-4.7
O=C(CCC1CCCCC1)Nc1ccc(S(=O)(=O)Nc2nccs2)cc1	-0.5	3.1	96.0	i	-7.7
c1ccc(Nc2ccc3c4c(cccc24)CC3)cc1	-1.5	-4.0	929.0	+	-3.1
COc1ccc(-c2[nH]ncc2N=Nc2cc(C)cc(C)c2)cc1	0.6	-5.7	101.0	+	-20.6
Cc1ccc(C=Nc2ccccc2C(N)=O)s1	0.9	0.0	101.0	?	33.1
NC(=O)c1c(NC(=O)Cn2nc(C(=O)O)c3ccccc3c2=O)sc2c1CCCC2	0.1	2.2	106.0	i	5.6
O=C(c1ccc2ccccc2c1)N1CCN(c2ccc([N+](=O)[O-])c(N3CCOCC3)c2)CC1	-0.7	-4.2	104.0	i	-0.9
COc1ccccc1N1CCN(C(=O)c2cccc(Oc3ccccc3)c2)CC1	0.0	-3.5	98.0	i	23.7
CCCCN(CC)CCNC(=O)c1cc2cc3ccc(Cl)cc3nc2o1	-0.2	-4.3	i	+	-2.8
COc1ccc(-c2cc(C(=O)NCc3ccc(Cl)cc3)no2)cc1OC	1.2	-2.7	93.0	i	-0.9
CN(c1ccccc1)S(=O)(=O)c1ccc(NC(=O)c2nc(S(C)(=O)=O)ncc2Cl)cc1	12.9	-6.7	40.0*	?	-15.4
COc1ccc(-n2c(NNC(C)=O)nc3sc4c(c3c2=O)CCCC4)cc1	-0.1	-2.4	99.0	?	0.3
COc1cccc(CC(=O)OCC(=O)NC(C)c2ccc(F)cc2)c1 (centres undefined)	1.3	2.0	109.0	i	8.1
COc1ccc(NC(=O)N(CCCN(C)C)Cc2cc3cc(OC)ccc3[nH]c2=O)cc1	0.9	2.2	108.0	i	51.1*
